# From the supplement of paper PMC4022240
# ± gives the standard deviation.
# T1: HaloTag-ATRX ADD domain (163-292)
# T1 chain: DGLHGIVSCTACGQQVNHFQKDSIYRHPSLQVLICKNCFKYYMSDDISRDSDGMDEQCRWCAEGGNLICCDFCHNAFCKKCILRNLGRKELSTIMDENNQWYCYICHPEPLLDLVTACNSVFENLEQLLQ
# Experiments:
# Test in all cases: peptide microarray binding signal (635 nm), min-max normalized on array (fraction of array maximum); higher = stronger binding
# Conditions in all cases: peptide region: H3 30-42
# [1] = molecular target: T1, HaloTag-ATRX ADD domain (163-292)
# Method in brief: (§1)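 Binding signal is the mean intensity of triplicate spots, min-max scaled within each library. Histone 13-mer peptide–cellulose conjugates were spotted in triplicate on nitrocellulose with a Cy3 tracer and blocked overnight at 4°C. Probing lasted 1 h at 4°C, either with biotin-labelled HaloTag reader fusions (10 nM to 1 μM) and streptavidin-Alexa Fluor 647 or with rabbit histone antibodies (1:10,000 to 1:2,000) and anti-rabbit Alexa 647. An Axon GenePix 4000B read signal at 635 nm and misprints at 532 nm.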
# [2] = molecular target: HaloTag-ING2 PHD (mouse Ing2 200-280)
# Method in brief: as §1
# [3] = molecular target: anti-H3K4me3 antibody ab8580
# Method in brief: as §1
# [4] = molecular target: anti-H3K9me3 antibody ab8898
# Method in brief: as §1
# [5] = peptide modifications: H3K36me1 H3K37me1, binder concentration: 1:2,000 dilution
# [6] = peptide modifications: H3K36me1 H3K37me1, binder concentration: 1:10,000 dilution
# [7] = peptide modifications: H3K36me1 H3K37me2, binder concentration: 1:2,000 dilution
# [8] = peptide modifications: H3K36me1 H3K37me2, binder concentration: 1:10,000 dilution
# [9] = peptide modifications: H3K36me1 H3K37me3, binder concentration: 1:2,000 dilution
# [10] = peptide modifications: H3K36me1 H3K37me3, binder concentration: 1:10,000 dilution
# [11] = peptide modifications: H3K36me2, binder concentration: 1:2,000 dilution
# [12] = peptide modifications: H3K36me2, binder concentration: 1:10,000 dilution
# [13] = peptide modifications: H3K36me2 H3K37ac, binder concentration: 1:2,000 dilution
# [14] = peptide modifications: H3K36me2 H3K37ac, binder concentration: 1:10,000 dilution
binder,measurement,setting,value
PATGGVKKPHRYR [H3 30-42 P A T G G V Kme Kme P H R Y R],peptide microarray binding signal,"[1]; peptide modifications: H3K36me1 H3K37me1, binder concentration: 50 nM",0.00245 ± 4.3e-05
same,peptide microarray binding signal,"[1]; peptide modifications: H3K36me1 H3K37me1, binder concentration: 500 nM",0.0039 ± 0.00015
same,peptide microarray binding signal,"[2]; peptide modifications: H3K36me1 H3K37me1, binder concentration: 10 nM",0.00424 ± 0.00021
same,peptide microarray binding signal,"[2]; peptide modifications: H3K36me1 H3K37me1, binder concentration: 100 nM",0.000496 ± 9.7e-06
same,peptide microarray binding signal,[3]; [5],0.000189 ± 2e-06
same,peptide microarray binding signal,[3]; [6],0.00559 ± 0.0011
same,peptide microarray binding signal,[4]; [5],0.00157 ± 0.00052
same,peptide microarray binding signal,[4]; [6],0.00254 ± 0.00014
PATGGVKKPHRYR [H3 30-42 P A T G G V Kme Kme2 P H R Y R],peptide microarray binding signal,"[1]; peptide modifications: H3K36me1 H3K37me2, binder concentration: 50 nM",0.00241 ± 8.1e-05
same,peptide microarray binding signal,"[1]; peptide modifications: H3K36me1 H3K37me2, binder concentration: 500 nM",0.00529 ± 0.00037
same,peptide microarray binding signal,"[2]; peptide modifications: H3K36me1 H3K37me2, binder concentration: 10 nM",0.00442 ± 0.00037
same,peptide microarray binding signal,"[2]; peptide modifications: H3K36me1 H3K37me2, binder concentration: 100 nM",0.00709 ± 0.0016
same,peptide microarray binding signal,[3]; [7],0.000245 ± 5.2e-06
same,peptide microarray binding signal,[3]; [8],0.000571 ± 1.1e-05
same,peptide microarray binding signal,[4]; [7],0.00337 ± 0.0001
same,peptide microarray binding signal,[4]; [8],0.000865 ± 2.4e-05
PATGGVKKPHRYR [H3 30-42 P A T G G V Kme Kme3 P H R Y R],peptide microarray binding signal,"[1]; peptide modifications: H3K36me1 H3K37me3, binder concentration: 50 nM",0.00135 ± 1.7e-05
same,peptide microarray binding signal,"[1]; peptide modifications: H3K36me1 H3K37me3, binder concentration: 500 nM",0.00229 ± 8.8e-05
same,peptide microarray binding signal,"[2]; peptide modifications: H3K36me1 H3K37me3, binder concentration: 10 nM",0.00203 ± 8.9e-05
same,peptide microarray binding signal,"[2]; peptide modifications: H3K36me1 H3K37me3, binder concentration: 100 nM",0.00191 ± 0.00013
same,peptide microarray binding signal,[3]; [9],0.000359 ± 2.1e-05
same,peptide microarray binding signal,[3]; [10],0.000514 ± 1.1e-05
same,peptide microarray binding signal,[4]; [9],0.0008 ± 8.7e-05
same,peptide microarray binding signal,[4]; [10],0.000807 ± 1.5e-05
PATGGVKKPHRYR [H3 30-42 P A T G G V Kme2 K P H R Y R],peptide microarray binding signal,"[1]; peptide modifications: H3K36me2, binder concentration: 50 nM",0.00417 ± 0.0002
same,peptide microarray binding signal,"[1]; peptide modifications: H3K36me2, binder concentration: 500 nM",0.00919 ± 0.00057
same,peptide microarray binding signal,"[2]; peptide modifications: H3K36me2, binder concentration: 10 nM",0.0135 ± 0.0016
same,peptide microarray binding signal,"[2]; peptide modifications: H3K36me2, binder concentration: 100 nM",0.0203 ± 0.0023
same,peptide microarray binding signal,[3]; [11],0.0031 ± 0.00053
same,peptide microarray binding signal,[3]; [12],0.00377 ± 0.00013
same,peptide microarray binding signal,[4]; [11],0.00305 ± 0.00012
same,peptide microarray binding signal,[4]; [12],0.00271 ± 7.1e-05
PATGGVKKPHRYR [H3 30-42 P A T G G V Kme2 Kac P H R Y R],peptide microarray binding signal,"[1]; peptide modifications: H3K36me2 H3K37ac, binder concentration: 50 nM",0.00094 ± 1.9e-05
same,peptide microarray binding signal,"[1]; peptide modifications: H3K36me2 H3K37ac, binder concentration: 500 nM",0.000857 ± 1.5e-05
same,peptide microarray binding signal,"[2]; peptide modifications: H3K36me2 H3K37ac, binder concentration: 10 nM",0.0544 ± 0.07
same,peptide microarray binding signal,"[2]; peptide modifications: H3K36me2 H3K37ac, binder concentration: 100 nM",0.00354 ± 0.00098
same,peptide microarray binding signal,[3]; [13],0.000529 ± 1.4e-05
same,peptide microarray binding signal,[3]; [14],0.000685 ± 4.7e-05
same,peptide microarray binding signal,[4]; [13],0.000438 ± 1.5e-05
same,peptide microarray binding signal,[4]; [14],0.000461 ± 8.7e-06
